Source: PubChem BioAssay
Activity calls are given as the source filed them.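 How the source made its calls: active means inhibition above 20% together with a positive visual image hit; inconclusive means visual image hit but inhibition not above 20%; inactive means no visual image hit.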

test: inhibitors of TNFa-induced NFkB p65 translocation, primary screen, imaging, HUVEC, MLSMR starter and 10KST1 sets (AID 438); details: HUVEC TNFa-induced p65 nuclear translocation; cell count: measured here: nuclei count (cytotoxicity indicator), at 2.08 µM; inhibition: at 2 µM, stronger effect = higher value, 0% TNFa-plus-vehicle, 100% no-TNFa wells;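 further: compound added about 3h40 before a 20 min TNFalpha stimulation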;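 on inhibition: signal is the nuclear over cytoplasmic p65 intensity ratio per well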

Question: What does the source list for `COc1ccc(OC)c(NC(=O)CSc2nnc(-c3ccco3)n2-c2ccccc2)c1`?
Answer: inhibition: 10.2% (inactive); cell count: 552

Question: What does the source list for `C#CCSc1nc(-c2cccs2)ccc1C#N`?
Answer: cell count: 340; inhibition: -1% (inactive)

Question: With `O=C1c2oc3ccccc3c(=O)c2C(c2cccnc2)N1Cc1ccco1` (stereo not given) as the compound, how does the inhibition read?
Answer: -2.7% (inactive)

Question: What about the cell count of the same compound?
Answer: 389

Question: With `Cc1ccc(C(=O)Nc2c(C(=O)N3CCOCC3)cnn2-c2ccccc2)cc1` as the compound, how does the inhibition read?
Answer: 5.4% (inactive)

Question: What about the cell count of the same compound?
Answer: 354

Question: With `C#CCOC(=O)C1C2C=CC(C2)C1C(=O)O` (stereo not given) as the compound, how does the inhibition read?
Answer: 9.9% (inactive)

Question: And the cell count?
Answer: 394

Question: With `O=C(NC1CCCCCCC1)C1CCN(c2nc3ccccc3o2)CC1` as the compound, how does the inhibition read?
Answer: -10.2% (inactive)

Question: What about the cell count of the same compound?
Answer: 737

Question: What does the source list for `COC(=O)c1[nH]c2ccc(C)cc2c1NC(=O)CN1CCC(C)CC1`?
Answer: cell count: 340; inhibition: -0.4% (inactive)

Question: What does the source list for `Cc1cc(C)nc(SCc2nnc(SCC(=O)Nc3ncc(C)s3)n2Cc2ccco2)n1`?
Answer: inhibition: 3% (inactive); cell count: 422

Question: For `O=C(c1ccc(S(=O)(=O)N2CCC(c3nc4ccccc4s3)CC2)cc1)N1CCOCC1`, which inhibition is on record?
Answer: -2.9% (inactive)

Question: What about the cell count of the same compound?
Answer: 689

Question: With `CCCCCc1nnc(NC(=O)Cc2cccs2)s1` as the compound, how does the inhibition read?
Answer: 3.8% (inactive)

Question: And the cell count?
Answer: 325

Question: What does the source list for `COc1ccc(N=C2C(=O)Nc3ccccc32)cc1`?
Answer: cell count: 617; inhibition: 2.4% (inactive)

Question: With `O=C(O)CCc1ccc(-c2ccc(F)cc2)n1CCC(=O)O` as the compound, how does the inhibition read?
Answer: 1.8% (inactive)

Question: And the cell count?
Answer: 422

Question: Which results are given for `COC(=O)c1ccccc1NC(=O)c1cnc2sccn2c1=O`?
Answer: cell count: 505; inhibition: -19.2% (inactive)

Question: Which cell count does the source give for `COc1ccc(Cl)c(NC(=O)NCCN2CCN(c3ccccc3)CC2)c1` here?
Answer: 410

Question: What about the inhibition of the same compound?
Answer: 1.8% (inactive)

Question: Which cell count does the source give for `COc1cccc(NC(=O)N(CCCN2CCOCC2)C(C)c2cc3cccc(OC)c3o2)c1` (stereo not given) here?
Answer: 863

Question: And the inhibition?
Answer: 5% (inactive)

Question: Which results are given for `CC(C)(C)NC(=O)CN(Cc1cccs1)C(=O)c1csnn1`?
Answer: inhibition: 12.9% (inactive); cell count: 570

Question: For `O=C(CSc1nnc(-c2ccccn2)n1Cc1ccccc1)N1CCCC1`, which cell count is on record?
Answer: 340

Question: What about the inhibition of the same compound?
Answer: 8.1% (inactive)

Question: Which results are given for `Cc1[nH]nc(-c2ccc(O)c(C)c2O)c1-c1cnn(-c2ccccc2)c1`?
Answer: inhibition: 1.5% (inactive); cell count: 345

Question: Which cell count does the source give for `O=C(CN1CCSCC1)N1CCc2[nH]c3ccc(Br)cc3c2C1` here?
Answer: 691

Question: And the inhibition?
Answer: 3.4% (inactive)

Question: With `COc1ccccc1C1N(c2ccc(F)cc2)C(=O)C2CCCN21` (stereo not given) as the compound, how does the inhibition read?
Answer: -3.9% (inactive)

Question: And the cell count?
Answer: 429

Question: For `Cc1cc(N2C(=O)CC(N3CCN(c4ccc(C(=O)c5cccs5)cc4)CC3)C2=O)no1` (stereo not given), which cell count is on record?
Answer: 654

Question: What about the inhibition of the same compound?
Answer: 10.8% (inactive)

Question: Which inhibition does the source give for `CC(C)(C)NC(=O)C(Cc1ccccc1)NS(=O)(=O)c1cccc2nsnc12` (stereo not given) here?
Answer: -19.8% (inactive)

Question: What about the cell count of the same compound?
Answer: 721

Question: Which results are given for `COc1ccc(N2C(=O)c3cccc4cccc(c34)C2=O)nn1`?
Answer: cell count: 345; inhibition: 1.5% (inactive)

Question: Which inhibition does the source give for `O=C(CSc1ccccc1C(=O)NCCCN1CCCC1=O)NCc1ccco1` here?
Answer: 3.8% (inactive)

Question: What about the cell count of the same compound?
Answer: 463

Question: Which inhibition does the source give for `Cc1ccc(OCC(O)Cn2c(NCCc3ccccc3)nc3c2c(=O)[nH]c(=O)n3C)cc1` (stereo not given) here?
Answer: -1.8% (inactive)

Question: What about the cell count of the same compound?
Answer: 421

Question: What does the source list for `CC1CCCC(C)N1CCNC(=O)C1CCN(S(=O)(=O)N2CCCCC2)CC1` (stereo not given)?
Answer: cell count: 383; inhibition: 4.2% (inactive)

Question: With `Cc1nc2ncnn2c(N2CCC(C(=O)NCC3CCCO3)CC2)c1Cc1ccccc1` (stereo not given) as the compound, how does the cell count read?
Answer: 642

Question: And the inhibition?
Answer: -10.1% (inactive)

Question: Which inhibition does the source give for `COc1ccc(NC(=O)Nc2ccc(N3CCCC3=O)cc2)cc1OC` here?
Answer: 4% (inactive)

Question: What about the cell count of the same compound?
Answer: 462

Question: What does the source list for `CC(NC(=O)NC12CC3CC(CC(C3)C1)C2)C1CCCO1` (stereo not given)?
Answer: inhibition: 2.9% (inactive); cell count: 356

Question: For `COc1ccc(N2CCN(C(=O)CSc3ccccc3)CC2)cc1`, which inhibition is on record?
Answer: -11.8% (inactive)

Question: What about the cell count of the same compound?
Answer: 393

Question: Which results are given for `COC(=O)c1cccc(NC(=O)CN2CCN(Cc3ccccc3)CC2)c1`?
Answer: cell count: 382; inhibition: -6.1% (inactive)

Question: With `O=C(Nc1ccc(-c2nc3ncccc3o2)cc1)c1ccc(Br)o1` as the compound, how does the cell count read?
Answer: 340

Question: And the inhibition?
Answer: 25.6% (inactive)

Question: For `COc1ccc(S(=O)(=O)Nc2ccc(Cl)cn2)c(C)c1C`, which inhibition is on record?
Answer: -29.6% (inactive)

Question: What about the cell count of the same compound?
Answer: 482

Question: Which results are given for `COc1cccc(NC(=O)N2CCCC2C(=O)Nc2ccc3c(c2)OCO3)c1` (stereo not given)?
Answer: inhibition: 5.8% (inactive); cell count: 649

Question: For `O=C(CSc1nc2ccccc2c(=O)n1Cc1ccco1)NCc1ccccc1`, which inhibition is on record?
Answer: -6.1% (inactive)

Question: What about the cell count of the same compound?
Answer: 399

Question: With `O=C(NC1CCCC1)C(NS(=O)(=O)c1cccc2nsnc12)c1ccccc1` (stereo not given) as the compound, how does the inhibition read?
Answer: -16.3% (inactive)

Question: And the cell count?
Answer: 309

Question: With `CCOC(=O)c1sc(NC(=O)CSc2ncn(-c3ccccc3)n2)nc1C` as the compound, how does the inhibition read?
Answer: -6.5% (inactive)

Question: And the cell count?
Answer: 527

Question: What does the source list for `COC(=O)Nc1ccc(S(=O)(=O)N2CCCCCC2)cc1`?
Answer: inhibition: -2.5% (inactive); cell count: 336

Question: Which results are given for `Cc1cc(C)n2nc(SCC(=O)N(C)Cc3ccccc3)nc2n1`?
Answer: inhibition: 7.4% (inactive); cell count: 407

Question: With `O=C(CSc1nnc(Cc2ccccc2)n1-c1cccc(Cl)c1)N1CCOCC1` as the compound, how does the cell count read?
Answer: 352

Question: What about the inhibition of the same compound?
Answer: 10.5% (inactive)
